Gli-Sufu antag – Gli-Sufu pathway antagonism; hit rate 0.74% among 340,000; AID 588413; Sufu-KO-LIGHT fibroblasts, Gli luciferase reporter luminescence; inhibition, % at 5 µM;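 active = inhibition above about 55%, limit read from the data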
Shn3 inh set2 – inhibitors of Schnurri-3 3'UTR reporter in osteoblasts | Clone20 osteoblast Shn3 3'UTR firefly luciferase, 24 h | inhibition, % at 12.5 µM | hit rate 0.52% among 360,000;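 active = mean inhibition of at least 75% with every replicate also reaching 75%; inconclusive = mean inhibition at least 75% but some replicate below; inactive = mean inhibition below 75%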
Mdm2-MdmX inh – human Mdm2/MdmX binding inhibition. O15151+Q00987. AID 485346. inhibition, % at 8 µM. hit rate 3% among 330,000. SaOS-2 split-luciferase Mdm2/MdmX complementation, luminescence;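 active = inhibition of at least 50% at 8 µM in the primary screen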
Target sequence (O15151 whole entry, looked up): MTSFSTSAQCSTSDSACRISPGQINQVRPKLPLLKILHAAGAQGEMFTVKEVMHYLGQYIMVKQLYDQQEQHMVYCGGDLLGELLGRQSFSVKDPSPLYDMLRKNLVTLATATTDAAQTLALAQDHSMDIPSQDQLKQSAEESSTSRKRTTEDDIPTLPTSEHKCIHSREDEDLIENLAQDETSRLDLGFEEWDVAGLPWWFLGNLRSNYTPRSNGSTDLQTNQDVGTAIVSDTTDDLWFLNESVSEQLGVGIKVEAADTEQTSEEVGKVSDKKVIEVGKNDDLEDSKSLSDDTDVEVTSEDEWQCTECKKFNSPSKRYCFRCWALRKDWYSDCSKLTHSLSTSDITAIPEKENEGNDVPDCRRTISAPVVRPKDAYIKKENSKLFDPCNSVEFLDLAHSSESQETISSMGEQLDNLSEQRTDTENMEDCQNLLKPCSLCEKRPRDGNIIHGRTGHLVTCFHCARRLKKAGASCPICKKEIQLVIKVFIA
Target sequence (Q00987 whole entry, looked up): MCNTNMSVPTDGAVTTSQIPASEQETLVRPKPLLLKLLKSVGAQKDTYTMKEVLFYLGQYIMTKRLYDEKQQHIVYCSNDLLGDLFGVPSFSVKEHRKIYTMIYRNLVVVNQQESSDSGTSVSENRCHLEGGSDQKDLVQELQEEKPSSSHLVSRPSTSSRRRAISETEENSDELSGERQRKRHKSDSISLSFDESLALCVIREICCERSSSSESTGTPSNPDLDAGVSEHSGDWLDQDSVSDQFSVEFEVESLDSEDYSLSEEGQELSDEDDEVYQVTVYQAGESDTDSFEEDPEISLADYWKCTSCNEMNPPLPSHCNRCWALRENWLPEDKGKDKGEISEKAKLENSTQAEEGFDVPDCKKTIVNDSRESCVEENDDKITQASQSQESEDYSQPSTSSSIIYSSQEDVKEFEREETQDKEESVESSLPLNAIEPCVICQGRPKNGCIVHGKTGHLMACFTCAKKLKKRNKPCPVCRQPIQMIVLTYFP
Beta cell apopt – beta cell apoptosis inhibition; protection from apoptosis, % (concentration not given with the values); INS-1E cytokine-induced death, ATP luminescence, 48 h; percent of positive-control rescue, neutral wells zero; hit rate 0.8% among 300,000;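 active = Every replicate reaches about 75%, or at least half do and their mean reaches it too, limit read from the data; inconclusive = At least half of replicates reach the limit but their mean does not; inactive = Under half of replicates reach the limit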;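 also: higher means more ATP so stronger rescue from cytokine killing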
CSC inhib – cancer stem cell inhibition. AID 2717. cancer stem cell-like cells viability, luminescence. hit rate 1.1% among 300,000. inhibition, % at 7.5 µM; in the data active = inhibition above about 75%; inconclusive = no clear call, values can overlap the other calls; tested in HMLE shEcad cells
PAX8 reporter – lowers PAX8-driven luciferase in RMG-I cells; RMG-I TPO-luciferase reporter, SteadyGlo, 24 h; inhibition, % at 12.6 µM; hit rate 1.2% among 360,000; AID 652154;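 active = mean replicate inhibition at least 60% with every replicate also reaching 60%; inconclusive = only one of the two criteria is met; inactive = mean below 60% and not all replicates reaching 60%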;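 also: luciferase light reporting Pax8 driven TPO promoter activity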
Hits are given with their value; i = inactive; ? = inconclusive; nt = no result given; ! = not confirmed by another sample. In the library only some 4% were active in any assay of this set; here they are far more common.

SMILES | Gli-Sufu antag | Shn3 inh set2 | Mdm2-MdmX inh | Beta cell apopt | CSC inhib | PAX8 reporter
Nc1nc(Cl)cc(NCCc2ccc(O)cc2)n1 | i | i | i | i | i | i
CC(O)CNc1nc2sc3c(c2c(=O)n1Cc1ccco1)CCCCC3 (stereo not given) | i | i | i | 91 | i | i
CCN(CC)CCCNC(=O)c1cc2nc3c(c(C(F)(F)F)n2n1)CCc1ccccc1-3 | i | i | i | nt | i | i
CO[C@@H]1CN(C)C(=O)c2ccc(NC(C)=O)cc2OC[C@H](C)N(Cc2ccccn2)C[C@@H]1C | nt | nt | nt | nt | nt | i
COc1ccccc1N(CC(=O)N/N=C/c1ccc(OCC(=O)NCc2ccco2)cc1)S(=O)(=O)c1ccc(C)cc1 | i | i | i | i | i | nt
O=C(NN=Cc1c(O)ccc2ccccc12)c1ccncc1 | 87 | 90 | nt | nt | nt | 95
CO[C@H]1CN(C)C(=O)c2cc(NC(=O)c3ccno3)ccc2OC[C@H](C)NC[C@@H]1C | nt | nt | nt | nt | nt | i
CCNC(=O)N1c2ccc(OCC)cc2C(C)=CC1(C)C | i | i | i | i | i | i
Nc1nc(=S)c2ncn([C@@H]3O[C@H](CO)[C@@H](O)[C@H]3O)c2[nH]1 | i | i | i | i | 98 | 97
C[C@@H]1CN([C@H](C)CO)C(=O)c2cc(NC(=O)Nc3ccc4c(c3)OCO4)ccc2O[C@@H](C)CCCCO[C@@H]1CN(C)Cc1ccc(C(F)(F)F)cc1 | nt | nt | nt | nt | nt | 66.0
Cc1ccc2[nH]c(=O)c3cc(C(=O)N(C)c4ccccc4C)sc3c2c1 | i | i | i | i | nt | i
Cc1cc(-n2c(C)cc(C(=O)CSc3nncn3C)c2C)no1 | i | 90 | i | i | i | i
Cc1cc(C(=O)Nc2cccc3c2O[C@@H](CN(C)Cc2ccc(-c4ccccc4)cc2)[C@H](C)CN([C@H](C)CO)C3=O)n(C)n1 | nt | nt | nt | nt | nt | 69.8
COCCCn1c(SCCc2ccccc2)nc2cc(OC)c(OC)cc2c1=N | i | i | i | i | 83 | i
C[C@@H]1CCCCO[C@H](CN(C)Cc2ccccc2)[C@H](C)CN([C@@H](C)CO)C(=O)c2cc(NC(=O)c3ccccc3)ccc2O1 | nt | nt | nt | nt | nt | i
Cc1ccc(CNC(=O)c2ccc(N3CCC4(CC3)CC(c3ccccc3)=NO4)c(NC(=O)c3ccccc3)c2)cc1 | i | i | i | i | i | i
CCCNC(=O)C[C@@H]1CC[C@@H]2[C@@H](COc3ccc(NC(=O)Nc4cccc(C)c4)cc3C(=O)N2C)O1 | nt | nt | nt | nt | nt | i
CN(CC(O)CON=C1c2ccccc2-c2ccccc21)S(=O)(=O)c1ccc(Br)cc1 (stereo not given) | i | i | i | i | 98 | i
C[C@@H]1CCCCO[C@H](CN(C)Cc2ccccc2)[C@@H](C)CN([C@H](C)CO)C(=O)c2cc(NC(=O)c3ccccc3)ccc2O1 | nt | 90 | nt | nt | nt | i
C/C(Cn1nnc([N+](=O)[O-])n1)=N\NC(=O)c1ccccc1Cl | i | i | i | 79.5 | i | nt
CCC[C@@H](CN1CCC[C@H]1CN1C(N)=NC[C@@H]1Cc1ccccc1)N1C[C@@H]([C@H](C)CC)N(CCCC2CCCC2)C1=N | 61 | 93 | i | 101 | nt | nt
CC(C)=NNc1ncnc2nc[nH]c12 | i | i | nt | nt | nt | 70
S=C(NCc1ccccn1)NN=Cc1ccccn1 | 74 | i | nt | nt | nt | i
C[C@@H]1CN([C@H](C)CO)C(=O)c2cccc(NC(=O)Nc3ccc(C(F)(F)F)cc3)c2O[C@H]1CN(C)CC1CC1 | nt | nt | nt | nt | nt | 78
O=C(Nc1ccc2oc(-c3ccncc3)nc2c1)c1cccs1 | i | i | i | i | i | nt
SMILES | Gli-Sufu antag | Shn3 inh set2 | Mdm2-MdmX inh | Beta cell apopt | CSC inhib | PAX8 reporter
C#CCOCCOCCOCCNc1nc(N2CCN(C(=O)CCCCCCCCCCNC(=O)[C@H](CCCCN)n3cc(C[C@@H](C)CC)nn3)CC2)nc(N2CCN(C(=O)CCCCCCCCCCNC(=O)[C@H](CCCN=C(N)N)n3cc(C[C@@H](C)CC)nn3)CC2)n1 | i | i | i | 99 | 102 | nt
O=C(c1cc(COc2cccc(C(F)(F)F)c2)on1)N1C[C@H]2CC[C@H]1C2 | i | i | i | i | i | nt
C[C@H]1CN([C@@H](C)CO)C(=O)c2cccc(NC(=O)c3ccc(-c4nccs4)cc3)c2O[C@H]1CN(C)Cc1ccc(-c2ccccc2)cc1 | nt | nt | nt | nt | nt | 62.7
C[C@@H]1CCCCO[C@H](CN(C)Cc2ccncc2)[C@H](C)CN([C@@H](C)CO)C(=O)c2cc(NC(=O)C3CCCCC3)ccc2O1 | nt | nt | nt | nt | nt | 67
O=C(CC1C(=O)NCCN1Cc1ccc(-c2ccccc2)cc1)NC1CCC1 (stereo not given) | i | i | i | 116 | i | i
O=C(N/N=C/c1ccccc1)c1ccc(OCc2ccccc2)cc1 | i | i | i | i | nt | i
Cc1ccc(-n2nc3ccc(NC(=O)/C=C/c4ccco4)cc3n2)cc1 | i | i | i | i | i | 68
COCC#Cc1ccc([C@@H]2[C@H]3CN(C(=O)C4CCC4)CC(=O)N3[C@H]2CO)cc1 | nt | nt | nt | nt | nt | i
CNC[C@H]1OCCCC[C@H](C)Oc2ccc(NS(=O)(=O)c3cccs3)cc2C(=O)N([C@@H](C)CO)C[C@H]1C | nt | nt | nt | nt | nt | i
O=[N+]([O-])c1ccc(N2CCN(C(=S)Nc3ccc(F)cc3)CC2)cc1 | i | i | i | 76.3 | i | i
COC(=O)c1c(C)[nH]c(C(=O)N2CCN(c3ccc(OC)cc3)CC2)c1C | nt | nt | nt | nt | i | i
COc1ccc(-c2cnc3c(c2)C(=O)N([C@H](C)CO)C[C@@H](C)[C@H](CN(C)C(=O)Cc2cccnc2)O3)cc1 | nt | nt | nt | nt | nt | i
C#CCOCCOCCOCCNc1nc(N2CCN(C(=O)CCCCCCCCCCNC(=O)[C@@H](CCC(=O)O)n3cc(CCCCCN)nn3)CC2)nc(N2CCN(C(=O)CCCCCCCCCCNC(=O)[C@H](CCCCN)n3cc(C[C@@H](C)CC)nn3)CC2)n1 | i | i | i | i | i | nt
COc1cccc(C2C(C(=O)OC(C)C)=C(C)N=c3s/c(=C\c4ccc(C(=O)O)cc4)c(=O)n32)c1 (stereo not given) | i | i | i | i | i | i
CCCNC(=O)N1C[C@@H](C)[C@H](OC)CN(C)C(=O)c2ccc(NC(=O)CCC)cc2OC[C@@H]1C | nt | nt | nt | nt | nt | i
On1ccccc1=S | 73.7 | i | nt | i | i | 99.8
C[C@@H]1CCCCO[C@@H](CN(C)Cc2ccncc2)[C@H](C)CN([C@H](C)CO)C(=O)c2cc(NC(=O)Nc3ccc(C(F)(F)F)cc3)ccc2O1 | nt | nt | nt | nt | nt | 99
O=S(=O)(c1ccccc1)N(CC(O)Cn1c2ccccc2c2ccccc21)c1ccccc1 (stereo not given) | i | i | i | nt | 95 | nt
OC(CN1CCN(c2ccccn2)CC1)Cn1c2ccc(Cl)cc2c2cc(Cl)ccc21 (stereo not given) | i | i | i | i | 105.3 | nt
CCOC(=O)C(=Cc1ccc(Br)cc1)C(=O)OCC | i | i | nt | 86 | i | i
Cc1cc(C)n(-c2nc(NCCC(C)C)c3c4c(sc3n2)COC(C)(C)C4)n1 | i | i | nt | nt | nt | nt
O=C1CC(Sc2nnc(-c3ccccc3)o2)C(=O)N1c1ccccc1 (stereo not given) | i | i | i | i | i | 72
Cc1ccc(C)c2sc(NC(=O)CN3C(=O)CCC3=O)nc12 | i | i | i | i | i | i
Cc1ccc(/C=C/C(=O)N2CCN(c3cccc(C(F)(F)F)c3)CC2)cc1 | i | i | i | i | i | 89
Cc1cc(C)c(NC(=S)N(CCN2CCCCC2)Cc2ccco2)c(C)c1 | i | i | i | i | i | i
Cc1ccc(S(=O)(=O)N(C)C[C@@H]2Oc3ccc(NS(=O)(=O)c4ccc(F)cc4)cc3C(=O)N([C@H](C)CO)C[C@H]2C)cc1 | nt | nt | nt | nt | nt | i
C[C@H](CO)N1C[C@H](C)[C@@H](CN(C)C(=O)Nc2ccc(F)cc2)OCc2ccccc2-c2c(n(C)c3ccccc23)C1=O | nt | nt | nt | nt | nt | 100
CC1CCc2c(sc3nc(CN4CCOCC4)nc(Sc4ccccc4)c23)C1 (stereo not given) | i | i | i | i | 84 | i
CCS(=O)(=O)CCSc1nc2ccccc2o1 | i | i | i | i | i | nt
